# Experimental data as given in PubChem BioAssay AID504850 (National Center for Advancing Translational Sciences (NCATS), 2011).
# About 1,200 (52%) of roughly 2,300 compounds were called active. Inconclusive results (about 34%) are left out. The call rests on the fitted dose curve; in most records, active means well fitted inhibition curve with a large enough effect; inconclusive means small, poorly fitted or top-dose-only effect, or effect the other way; inactive means no such curve, though single readings can be large or run the other way. The set was probably picked from earlier hits. The list shows a part of the results.
# Assay: Confirmation screen for delayed death inhibitors of the malarial parasite plastid, 48 hour incubation; further: nearly all actives have a fitted effect of over 65% in size
# Conditions: P. falciparum-infected erythrocytes, luciferase growth; series mostly up to 28.7 µM
# Source text: The goal of this screen is to discover new antimalarial compounds that act by inhibiting the development of the apicoplast in the malarial parasite Plasmodium falciparum. The biochemical processes that make this organelle essential for erythrocytic stage parasites are not well understood. However, antibiotics, such as azithromycin and tetracycline, which target the apicoplast translational machinery, have a potent antimalarial effect. […] We have developed a cell-based assay that measures parasite growth based on the expression of an integrated copy of a firefly luciferase reporter. To detect small molecules that cause this "delayed death phenotype, erythrocytes infected with the luciferase-expressing parasites were incubated with compounds for either one or two generations, corresponding to 48 and 96 hours, respectively. Compounds that inhibit parasite growth in the second generation, but not the first, should be enriched in antimalarials that target the apicoplast. Growth inhibition is detected by a decrease in luciferase activity. MLPCN Grant: R21 NS059500 Assay Provider: David Fidock and Eric Ekland, Columbia University Keywords: NIH Roadmap, MLPCN, MLI, MLSMR, qHTS, NCGC, qHTS, malaria, luciferase, viability
# Four microliters of culture medium (RPMI 1640 with 0.5% w/v Albumax (GIBCO), 24 mM sodium bicarbonate and 10 ug/mL gentamycin) were dispensed by a Multi-drop Combi into white solid 1536-well plates (Grenier) and 23 nL compound was added by a pin tool. Four microliters of infected erythrocytes (2% hematocrit, 0.1% parasitemia final concentration) in culture medium were dispensed and the plates incubated for 48 hours at 37 C in 5% CO2. Two microliters of luciferase detection reagent was added and luminescence was detected by a ViewLux (PerkinElmer) reader.
# Potency means the concentration at half of the fitted maximal effect.
row,Structure (SMILES),Potency
1,CCc1ccccc1Nc1nc(N)nc(COC(=O)CCC(=O)c2ccc(F)cc2)n1,8.91 µM (active)
2,Cc1onc(-c2c(Cl)cccc2Cl)c1C(=O)Nc1nc(C(C)(C)C)cs1,11.2 µM (active)
3,COc1cccc(C(=O)/C=C/c2ccc(OCC#N)c(OC)c2)c1,10 µM (active)
4,Cc1ccc(-c2nn(C(C)(C)C)c3ncnc(N)c23)cc1,5.62 µM (active)
5,CCC1CN(C(=O)N2CCC(C(=O)NCc3cccc(OC)c3OC)CC2)c2cc(C)ccc2O1 (configuration not stated),12.6 µM (active)
6,Cc1ccc(OCC(=O)NNc2c3ccccc3nc3ccccc23)cc1,10 µM (active)
7,O=C(CCCN1C(=O)/C(=C/c2cccs2)SC1=S)Nc1ccc(O)cc1,11.2 µM (active)
8,Cc1ccccc1C1=NC(C(F)(F)F)(C(F)(F)F)c2c(n(-c3ccc(F)cc3)c(=O)[nH]c2=O)N1,10 µM (active)
9,CCCSCCCNC(=O)c1ccccc1NC(=O)C1=CSCCO1,12.6 µM (active)
10,CC(C)NC(=O)c1onc(CSc2cccc3ccccc23)c1C(=O)O,inactive
11,Cc1c(C#N)c(NC(=O)CCl)n(Cc2ccccc2)c1C,7.08 µM (active)
12,O=C(NCc1cccnc1)c1nc(-c2ccccc2)n(-c2ccccc2)n1,inactive
13,COc1ccc(Cc2nc3ccc(C(=O)NCCc4ccccn4)cc3o2)cc1OC,14.1 µM (active)
14,C=C[C@]1(C)C[C@@H](OC(=O)CSCCN(CC)CC)[C@]2(C)C(C)CC[C@]3(CCC(=O)[C@H]32)[C@@H](C)[C@@H]1O (some centres not stated),14.1 µM (active)
15,COc1cccc2sc(Nc3nnc(-c4ccccc4Cl)o3)nc12,12.6 µM (active)
16,CCOCCCNC(=O)/C(C#N)=C/c1ccc(-c2ccc(S(=O)(=O)N3CCOCC3)cc2)o1,14.1 µM (active)
17,Cc1ccc(-c2cc(C(=O)N/N=C/C=C/c3ccco3)c3ccccc3n2)cc1C,10 µM (active)
18,CCN(Cc1ccccc1)C(=O)CSc1ncn[nH]1,inactive
19,CCCOc1cc(NCc2ccccc2)c2ncn(C(C)C)c2c1,5.01 µM (active)
20,CCCCN(CCCC)CC(O)c1cc(Cl)cc2c1-c1ccc(Cl)cc1/C2=C/c1ccc(Cl)cc1 (configuration not stated),0.0562 µM (active)
21,COc1ccccc1CNC(=O)CCCn1nc(C)c2c(C)n(-c3ccccc3)nc2c1=O,12.6 µM (active)
22,COc1cc(CN2CCN(S(=O)(=O)c3ccccc3)CC2)cc(OC)c1OC,3.16 µM (active)
23,O=C(NCc1ccccn1)Nc1cc(Cl)ccc1Cl,5.01 µM (active)

row,Structure (SMILES),Potency
1,O=C1Nc2ccccc2/C1=C/C(=O)c1cccs1,inactive
2,O=C(Nc1cc(Cl)ccc1N1CCCC1)C1=NN(c2ccccc2)C(=O)CC1,14.1 µM (active)
3,CCOC(=O)C1(CCc2ccccc2)CCN(Cc2ccccn2)CC1,4.47 µM (active)
4,O=C(N/N=C(\CC(=O)c1cccs1)C(F)(F)F)c1ccncc1,inactive
5,CC(C)c1cc(NC(=O)CCl)on1,10 µM (active)
6,CC(=O)Nc1ccc(OCc2cccc3ccccc23)cc1,12.6 µM (active)
7,O=C(NC1CCCC1)C1CC(=O)N(CCc2ccccc2)C1 (configuration not stated),inactive
8,COc1cc(OC)cc(C(=O)Nc2ccc3c(c2)CCCN3C(=O)c2cccs2)c1,12.6 µM (active)
9,O=C(CSc1c2c(nc3ccccc13)CCCC2)NCc1ccco1,inactive
10,COc1ccccc1CNC(=O)c1ccc2c(=O)n3c(nc2c1)CCCCC3,11.2 µM (active)
11,Cc1cc(C)c(C(=O)/C=C/c2cccc3ccccc23)c(=O)[nH]1,8.91 µM (active)
12,Cc1ccc(/C=C/c2ccc(N(C)C)cc2)[n+](C)c1,1.26 µM (active)
13,C=CCNC(=S)N/N=C/c1ccc(-c2cc(Cl)ccc2Cl)o1,12.6 µM (active)
14,C=C1c2c(Cl)ccc(O)c2C(O)=C2C(=O)[C@]3(O)C(O)=C(C(N)=O)C(=O)[C@@H](N(C)C)[C@@H]3[C@@H](O)C12 (some centres not stated),3.98 µM (active)
15,Cn1nc(C(F)(F)F)c(C(=O)Nc2ccc(F)cc2F)c1Sc1ccc(C(F)(F)F)cc1,12.6 µM (active)
16,O=C(NC1CCN(Cc2ccccc2)CC1)C1CCN(c2nnc(-n3cccc3)s2)CC1,10 µM (active)
17,COC(=O)c1cc(NC(=O)CN2CCc3cc4c(cc3C2)OCCCO4)cc(C(=O)OC)c1,12.6 µM (active)
18,Cc1nn(Cc2c(Cl)cccc2Cl)c(C)c1NC(=O)c1cc(C(C)C)on1,12.6 µM (active)
19,CCC1CCC(C(=O)NC(CCSC)C(=O)NCCN(CC(C)C)CC(C)C)CC1 (configuration not stated),12.6 µM (active)
20,CCCCOc1ccc(NC2=NC3(CCCC3)N=C(N)N2)cc1,1.41 µM (active)
21,CN(C)S(=O)(=O)c1cccc(NC(=O)CSc2cccc3cccnc23)c1,11.2 µM (active)
22,CCOC(=O)C1=C(NC(=S)NC(=O)c2ccccc2)c2ccccc2CC1(C)CC (configuration not stated),11.2 µM (active)
23,O=C(CCN1C(=O)/C(=C/c2ccccc2)SC1=S)NCCc1ccc(O)cc1,inactive

row,Structure (SMILES),Potency
1,COc1cc(/C=C/C(=O)NC(=O)c2ccccc2O)ccc1OC(C)=O,10 µM (active)
2,CC1CCCC(NC(=O)c2cc(-c3ccncc3)nc3ccccc23)C1C (configuration not stated),11.2 µM (active)
3,Cc1ccc(-c2nnc(SCC(=O)N/N=C/c3cccs3)n2-c2ccc(C)cc2)cc1,11.2 µM (active)
4,Cc1ccc(C)c(-c2nnc(OCC(=O)Nc3cc(C)on3)c3ccccc23)c1,14.1 µM (active)
5,C=CCNC(=O)c1onc(CSc2cc(C)ccc2C)c1C(=O)O,inactive
6,COc1cccc(NC(C)C(=O)Nc2cc([N+](=O)[O-])ccc2Cl)c1 (configuration not stated),3.16 µM (active)
7,O=C(/C=C/c1ccncc1)c1ccc2c(c1)OCCO2,12.6 µM (active)
8,Cc1c(/C=N/NC(=O)c2cccs2)c2ccccc2n1Cc1ccccc1Cl,4.47 µM (active)
9,COc1ccc2c(c1)c(C(=O)N/N=C/c1ccc(OC)c(OC)c1)c(C)n2C,10 µM (active)
10,O=C1C2CCCN2C(c2ccccc2)N1c1nccs1 (configuration not stated),inactive
11,CC(=O)OC[C@H]1O[C@@H](n2ncc(=O)[nH]c2=O)[C@H](OC(C)=O)[C@@H]1OC(C)=O,inactive
12,O=C(NC1CCCN(Cc2ccc(Cl)cc2)C1)c1cnc2ccccn2c1=O (configuration not stated),15.8 µM (active)
13,CSc1ccc(C2c3[nH]c4ccccc4c3CCN2C(=O)c2ccnn2C)cc1 (configuration not stated),7.08 µM (active)
14,O=C(CCl)N1CCN(CC(=O)N2CCCC2)CC1,15.8 µM (active)
15,COC(=O)[C@H](Cc1ccccc1)N(C)S(=O)(=O)c1cccc(S(=O)(=O)N(C)[C@@H](Cc2ccccc2)C(=O)OC)c1,12.6 µM (active)
16,CCC/C(C#CCCN1C(=O)c2ccccc2C1=O)=C1/c2ccccc2C(=O)N1c1ccccc1,7.94 µM (active)
17,CCCCCCCn1c(=O)c(C(=O)OC)c(N)c2ccccc21,12.6 µM (active)
18,C=CCC1(O)C(=O)N2C(=C1C(=O)OCC)c1ccc3ccccc3c1CC2(C)C (configuration not stated),11.2 µM (active)
19,Cc1cccc(NC(=O)CSc2nc3ccccc3nc2N2CCCC2)c1,14.1 µM (active)
20,Oc1ccc(Cl)cc1CNc1cnc2ccccc2c1,12.6 µM (active)
21,Cc1ccc(S(=O)(=O)Nc2cccc3cccnc23)cc1,7.08 µM (active)
22,Cc1onc(-c2ccccc2Cl)c1C(=O)N1CC(C)CC(C)C1 (configuration not stated),inactive
23,C#Cc1ccc(CN2CCN(CCCc3ccccc3)C(CCO)C2)cc1 (configuration not stated),11.2 µM (active)

row,Structure (SMILES),Potency
1,CC(=O)c1c(C)[nH]c(C(=O)COC(=O)COc2ccccc2F)c1C,inactive
2,CC(C)NC(=S)N/N=C/c1sc(N2CCCCC2)nc1-c1cccs1,6.31 µM (active)
3,CC(=O)c1ccc(NC(=O)C[n+]2cccc(C)c2)cc1,inactive
4,CCN1CCN(c2ccc(NC(=O)c3ccc([N+](=O)[O-])o3)cc2Cl)CC1,7.94 µM (active)
5,CCOC(=O)C1CCN(C(=O)C(=O)Nc2ccc3nc4n(c(=O)c3c2)CCCCC4)CC1,14.1 µM (active)
6,N#Cc1ccc(Oc2ccc(-c3nc4ccccc4nc3-c3ccccc3)cc2)cc1C#N,11.2 µM (active)
7,CC(=O)c1ccc(NC(=S)Nc2ccc3cn[nH]c3c2)cc1,inactive
8,COc1cccc(CN2CCN(c3nc4nonc4nc3N3CCCCC3)CC2=O)c1,10 µM (active)
9,COCCNC(=O)/C(C#N)=C/C=C/c1ccccc1[N+](=O)[O-],11.2 µM (active)
10,CC(=O)N(C)C1=C(N2CCOCC2)C(=O)c2ccccc2C1=O,0.631 µM (active)
11,Cc1nc(-c2ccccn2)sc1C(=O)Nc1ccc(Cl)c(Cl)c1,inactive
12,CCCCCCCCCC[n+]1cccc2c3ccccc3ccc21,0.891 µM (active)
13,OC(CN1C2=NCCN2c2ccccc21)c1ccc2c(c1)OCO2 (configuration not stated),5.01 µM (active)
14,CC(=O)/C(C#N)=C1\NC(=O)C(Cc2ccc(F)cc2)S1 (configuration not stated),10 µM (active)
15,CCn1c(/C=C/N(C(C)=O)c2ccccc2)[n+](CC)c2ccc(Cl)cc21,2.82 µM (active)
16,Cc1nn(-c2ccccc2)c(C)c1/C=N/n1c(-c2ccccc2Br)n[nH]c1=S,14.1 µM (active)
17,COc1cc(-c2ccc(NC(=O)NC3CC3)c(OC)c2)ccc1NC(=O)NC1CC1,12.6 µM (active)
18,OC(c1ccccc1)(c1ccccc1)C1CCN(C(=S)NCCc2ccccc2)CC1,11.2 µM (active)
19,COc1ccc(-c2cc(CNC(=O)CCl)on2)cc1,1.58 µM (active)
20,O=C(CCl)Nc1cccc(Oc2cnccn2)c1,4.47 µM (active)
21,CCOC(=O)C1=C(C)N=c2s/c(=C\c3ccc(OCC(=O)O)cc3)c(=O)n2C1c1ccc(OC(C)C)cc1 (configuration not stated),5.01 µM (active)
22,CCN1C(=O)c2ccccc2Sc2ccc(C(=O)NCCCN3CCCCC3)cc21,12.6 µM (active)
23,CCOC(=O)c1c(NC(=S)N2CCCCC2)sc2c1CCN(C(=O)OCC)C2,5.62 µM (active)
